Experimental data reported in PubChem BioAssay.
Activity calls are given as the source filed them. Unless noted, no rule for the calls is given here.

Key:
[1] = resazurin metabolic signal in HepG2 cells – cell-based, resazurin fluorescence, 24 h, PK04 Diversity Set, profiling panel (AID 1172); conditions: HepG2 viability, higher = more signal
[2] = budding yeast growth changes without added modifier – OD600, strain BY4716, 24 h, basal condition, primary screen (AID 1173); conditions: S. cerevisiae BY4716 growth, OD600, 24 h; higher = more signal, called active from +8 up or from −8 down
[3] = viability profiling in MM1S myeloma cells – cell-based, resazurin fluorescence, basal, 24 h, PK04 Diversity Set, profiling panel (AID 1174); conditions: higher = more signal, called active from +8 up or from −8 down;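 also: MM1S multiple myeloma cell line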
[4] = target: Dihydroorotate dehydrogenase (quinone), mitochondrial (Plasmodium falciparum (isolate 3D7)) (UniProt Q08210); test: inhibition of P. falciparum DHODH – biochemical, C-terminal His tag, absorbance 600 nm, primary screen (AID 1175); conditions: PfDHODH enzyme, DCIP absorbance 600 nm; higher = more signal, called active from +8 up or from −8 down;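 also: recombinant parasite enzyme with a five histidine tag at its C terminus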
[5] = inhibition of PAO1 biofilm formation – strain PAO1, LB-PBS medium, absorbance 600 nm, primary screen (AID 1176); conditions: P. aeruginosa PAO1 growth/biofilm, A600, 12 h; higher = more signal
[6] = growth modulation of vineyard yeast isolate – strain RM11-1a, OD600, basal, 24 h, primary screen (AID 1177);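 also: cultures grown under basal conditions with no added stressor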; conditions: S. cerevisiae RM11-1a growth, OD600, 24 h; higher = more signal, called active from +8 up or from −8 down
[7] = growth of efflux-deficient E. coli DRC39 – strain DRC39, OD650, 24 h, E. coli filamentation inducers, primary screen (AID 1178);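 also: growth measured as culture turbidity by optical density at 650 nm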; conditions: E. coli DRC39 acrAB, higher = more signal, called active from +8 up or from −8 down
[8] = growth of efflux-deficient E. coli DRC39 – strain DRC39, OD650, 48 h, E. coli filamentation inducers, primary screen (AID 1179);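 also: screen aims at cell division blockers that make cells filament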; conditions: E. coli DRC39 delta-acrAB growth, higher = more signal, called active from +8 up or from −8 down
[9] = viability profiling in RPMI8226 myeloma cells – cell-based, resazurin fluorescence, basal, 24 h, PK04 Diversity Set, profiling panel (AID 1180); conditions: higher = more signal;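 also: RPMI8826 multiple myeloma cell line at 5000 cells per well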
[10] = target: E3 ubiquitin-protein ligase XIAP (Homo sapiens) (UniProt P98170); test: small molecules binding XIAP protein – biophysical, small-molecule microarray, fluorescence 635 nm, primary screen (AID 1181); conditions: higher = more signal;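 also: score merges 667 nm emission and signal to noise over triplicate slides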
[11] = test system: XIP peptide (Xip251-270) binding; test: XIP fragment 251-270 binding compounds – biochemical, small-molecule microarray, fluorescence 635/667 nm, 0.1 µg/mL protein, primary screen (AID 1182); conditions: fluorescent protein binding, 635 nm, higher = more signal, called active from +8 up or from −8 down
[12] = test system: XIP peptide (Xip251-270); test: compounds binding XIP fragment 251-270 – biochemical, small-molecule microarray, fluorescence 635/667 nm, 0.5 µg/mL protein, primary screen (AID 1183); conditions: fluorescence 635 nm, higher = more signal
[13] = blood-stage malaria parasite viability loss – strain 3D7, DAPI fluorescence, 100 nL, primary screen (AID 1184);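 also: parasites grown inside human red blood cells in medium with human serum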; conditions: P. falciparum 3D7 growth, 3 d, higher = more signal
[14] = target: Homeobox protein Hox-A13 (Mus musculus) (UniProt Q62424); test: disruptors of Hoxa13 oligonucleotide interaction – biochemical, fluorescence polarization, labeled oligonucleotide, primary screen (AID 1185); conditions: Hoxa13:DNA binding, 15 min, higher = more signal, called active from +8 up or from −8 down
[15] = blockers of DNA damage checkpoint Chk1 activation – imaging, HeLa, hydroxyurea, phospho-Chk1 antibody, percent positive cells, primary screen (AID 1186); conditions: hydroxyurea-induced phospho-Chk1 immunofluorescence imaging, higher = more signal
[16] = blockers of DNA damage checkpoint Chk1 activation – imaging, HeLa, hydroxyurea, phospho-Chk1 nuclear intensity, primary screen (AID 1187); conditions: hydroxyurea-induced phospho-Chk1 immunofluorescence imaging, higher = more signal

Homeobox protein Hox-A13 (Mus musculus), sequence (Q62424 whole entry, looked up): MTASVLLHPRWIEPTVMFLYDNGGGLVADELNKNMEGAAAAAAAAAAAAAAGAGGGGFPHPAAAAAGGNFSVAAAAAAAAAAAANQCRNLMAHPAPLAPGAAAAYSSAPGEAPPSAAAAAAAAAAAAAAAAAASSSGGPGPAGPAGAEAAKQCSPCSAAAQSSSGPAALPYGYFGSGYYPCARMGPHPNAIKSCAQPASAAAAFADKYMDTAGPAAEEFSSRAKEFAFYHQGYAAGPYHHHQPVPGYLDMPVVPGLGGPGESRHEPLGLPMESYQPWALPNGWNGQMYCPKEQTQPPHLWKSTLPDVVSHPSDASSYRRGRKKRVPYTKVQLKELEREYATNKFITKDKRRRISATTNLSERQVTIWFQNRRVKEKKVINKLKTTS
E3 ubiquitin-protein ligase XIAP (Homo sapiens), sequence (P98170 whole entry, looked up, the tested form may be a part): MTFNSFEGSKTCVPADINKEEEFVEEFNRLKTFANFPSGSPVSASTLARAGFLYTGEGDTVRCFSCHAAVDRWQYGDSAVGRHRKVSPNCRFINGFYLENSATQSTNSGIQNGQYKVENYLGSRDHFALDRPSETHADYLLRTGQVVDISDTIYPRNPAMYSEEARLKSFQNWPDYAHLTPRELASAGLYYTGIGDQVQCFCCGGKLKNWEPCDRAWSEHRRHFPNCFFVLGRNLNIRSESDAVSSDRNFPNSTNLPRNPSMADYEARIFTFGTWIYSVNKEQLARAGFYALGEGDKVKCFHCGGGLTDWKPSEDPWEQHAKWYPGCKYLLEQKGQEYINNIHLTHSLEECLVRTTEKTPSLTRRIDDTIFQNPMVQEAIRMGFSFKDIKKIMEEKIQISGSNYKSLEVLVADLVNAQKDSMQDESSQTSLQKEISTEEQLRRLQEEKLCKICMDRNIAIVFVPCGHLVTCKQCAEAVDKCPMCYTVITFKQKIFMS
Dihydroorotate dehydrogenase (quinone), mitochondrial (Plasmodium falciparum (isolate 3D7)), sequence (Q08210 whole entry, looked up): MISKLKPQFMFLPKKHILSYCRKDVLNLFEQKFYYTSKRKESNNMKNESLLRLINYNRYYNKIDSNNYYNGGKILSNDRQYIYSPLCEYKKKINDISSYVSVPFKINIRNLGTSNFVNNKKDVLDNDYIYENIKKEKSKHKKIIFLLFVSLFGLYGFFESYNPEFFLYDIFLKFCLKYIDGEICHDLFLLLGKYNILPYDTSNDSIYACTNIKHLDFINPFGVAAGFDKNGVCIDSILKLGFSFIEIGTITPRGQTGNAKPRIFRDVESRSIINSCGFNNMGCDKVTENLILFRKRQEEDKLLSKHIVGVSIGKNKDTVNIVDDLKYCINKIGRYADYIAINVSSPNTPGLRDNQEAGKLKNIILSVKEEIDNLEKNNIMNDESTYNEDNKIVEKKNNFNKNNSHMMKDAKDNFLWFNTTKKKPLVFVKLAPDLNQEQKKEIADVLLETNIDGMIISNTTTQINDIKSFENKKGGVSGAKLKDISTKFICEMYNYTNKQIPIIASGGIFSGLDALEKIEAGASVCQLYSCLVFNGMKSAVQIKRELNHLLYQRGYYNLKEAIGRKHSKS

SMILES	z-score [1]	z-score [2]	z-score [3]	composite z-score [4]	z-score [5]	z-score [6]	z-score [7]	z-score [8]	z-score [9]	composite z-score [10]	composite z-score [11]	composite z-score [12]	z-score [13]	z-score [14]	z-score [15]	z-score [16]
CN(C)C(=O)[C@]1(CCC(=O)OC(C)(C)C)N=C(c2ccc(OCCCO)cc2)O[C@@H]1c1ccccc1N=[N+]=[N-]	1.49	0.192 (inactive)	-0.556 (inactive)	0.565 (inactive)	-0.758 (inactive)	1.61 (inactive)	0.752 (inactive)	0.701 (inactive)	0.407	0.0317	0.639 (inactive)	0.803	-1.84	-6.23 (inactive)	0.201 (inactive)	0.588 (inactive)
C=CC(=C)C1=CCO[C@@H]1[C@H]1CCCN1S(=O)(=O)c1ccccc1[N+](=O)[O-]	1.09	-0.793 (inactive)	-0.22 (inactive)	-0.426 (inactive)	-0.578 (inactive)	0.223 (inactive)	0.858 (inactive)	0.714 (inactive)	0.187	-0.119	0.162 (inactive)	0.281	-1.51	-2.41 (inactive)	-0.0283 (inactive)	0.0588 (inactive)
COc1ccc(C(O)C2C=CC3C(=O)NC(=O)C3N2Nc2ccccn2)cc1OCc1ccccc1 (stereo not given)	-0.8	0.481 (inactive)	-0.581 (inactive)	1.58 (inactive)	1.48 (inactive)	0.18 (inactive)	-0.855 (inactive)	0.145 (inactive)	-1.87	0.578	0.816 (inactive)	-0.0026	-0.235	-2.68 (inactive)	0.682 (inactive)	0.581 (inactive)
COCCCNC(=O)[C@@]1(c2ccc([N+](=O)[O-])cc2)CC(=O)N(CC23CC4CC(CC(C4)C2)C3)[C@@H]1c1ccc(CO)cc1	-1.04	-0.67 (inactive)	-1.62 (inactive)	0.431 (inactive)	0.981 (inactive)	-0.24 (inactive)	0.788 (inactive)	0.351 (inactive)	-1.96	0.0374	0.0335 (inactive)	0.697	-0.0493	-5.17 (inactive)	-0.687 (inactive)	-0.404 (inactive)
Cc1ccc(S[C@]2(C(=O)NCc3ccccc3)CC(=O)N(Cc3ccccc3)[C@@H]2c2ccc(CO)cc2)cc1	-0.345	-0.27 (inactive)	0.0206 (inactive)	-0.465 (inactive)	0.429 (inactive)	0.265 (inactive)	-0.037 (inactive)	-0.472 (inactive)	-0.0925	-0.121	0.824 (inactive)	0.849	0.101	-2.39 (inactive)	-0.0397 (inactive)	0.377 (inactive)
[N-]=[N+]=NCc1ccccc1C[C@]1(C(=O)O)N=C(c2ccc(OCCCO)cc2)O[C@H]1c1ccccc1CN=[N+]=[N-]	0.924	-3.5 (inactive)	0.349 (inactive)	-2.16 (inactive)	0.563 (inactive)	-1.05 (inactive)	0.279 (inactive)	-0.717 (inactive)	-0.0479	-0.139	0.218 (inactive)	0.746	-0.507	-4.69 (inactive)	-0.0136 (inactive)	0.306 (inactive)
CCOC(=O)C[C@H]1[C@H](OC(=O)c2ccc(C(=O)c3ccccc3)cc2)[C@@H](NC(=O)C2CCCCC2)c2cc(OCCCO)ccc2N1C(=O)c1ccccc1	-0.341	-0.153 (inactive)	-0.239 (inactive)	-1.06 (inactive)	0.0186 (inactive)	-0.3 (inactive)	-0.715 (inactive)	-0.549 (inactive)	-0.125	-0.145	-0.373 (inactive)	0.186	0.863	-2.97 (inactive)	0.454 (inactive)	0.0465 (inactive)
[N-]=[N+]=NCc1ccccc1C[C@@]1(C(=O)NCC(O)CO)N=C(c2ccc(OCCCO)cc2)O[C@@H]1c1ccccc1CN=[N+]=[N-] (stereo not given in full)	0.376	-0.247 (inactive)	-1.3 (inactive)	0.34 (inactive)	2.33 (inactive)	0.0651 (inactive)	0.322 (inactive)	-0.0665 (inactive)	-1.03	-0.377	-0.0479 (inactive)	0.748	-2.01	-3.3 (inactive)	-0.0621 (inactive)	0.0477 (inactive)
O=C1C=CC(=O)[C@@H]2CC(COc3ccccc3)=C3[C@@H](CCc4ccccc4)OB(O)C[C@@H]3[C@H]12	-0.814	-6.89 (inactive)	-0.971 (inactive)	-2.68 (inactive)	0.212 (inactive)	-0.234 (inactive)	-0.569 (inactive)	-0.422 (inactive)	-0.664	0.0767	-0.193 (inactive)	0.433	-1.73	-5.92 (inactive)	-0.042 (inactive)	0.528 (inactive)
C[C@]1(C(=O)NCc2ccccc2)c2ccccc2C(=O)N(Cc2cc(F)cc(C(F)(F)F)c2)[C@H]1c1ccc(CO)cc1	-0.555	-0.276 (inactive)	-0.179 (inactive)	0.225 (inactive)	0.155 (inactive)	0.179 (inactive)	1.2 (inactive)	1.6 (inactive)	0.0748	0.0256	0.753 (inactive)	0.518	-0.327	-3.43 (inactive)	-0.603 (inactive)	-0.552 (inactive)
